SMILES strings stand for the structures.

The assay is described as follows: reversal of MRP1-mediated doxorubicin resistance, pilot screen, H69AR cells, doxorubicin co-treatment (AID 601). The settings on record: H69AR cells, CellTiter-Glo, 72 h; compound alone cytotoxicity; at 10 µM.
In the case of `COc1ccc(C(=O)NCc2nnc(SC)n2C2CCCCC2)cc1`, the viability is 92%.

For `Oc1ccc(Cl)cc1-c1cc(-c2ccccc2)n[nH]1`, the viability worked out at 6.37%.

In the case of `O=C(CCCn1c(=O)c2sccc2n(Cc2cc(=O)n3ccccc3n2)c1=O)NCc1ccco1`, the viability is 77%.

Take `COC(=O)c1cn(NC(=O)C2CCCO2)c(=O)c2ccccc12` (stereo not drawn): the viability is 96.6%. In the case of `CCN(CC)CCCNC(=O)c1cn(C)c2ccc(S(=O)(=O)N(C)C)cc2c1=O` it was 99.4%; in that of `Cc1nnc(SCCn2c(N3CCC(Cc4ccccc4)CC3)nc3c2c(=O)[nH]c(=O)n3C)s1`, 79.4%.

With `O=C(C(Cc1ccccc1)n1cccc1)N1CCCCCC1` (stereo not drawn), the viability is 95.6%. In the case of `O=C(Cn1nc(Cc2ccncc2)c2ccccc2c1=O)N1CCN(C(=O)c2ccco2)CC1`, the viability was 86%. For `COc1ccc(-c2nc(CS(=O)CC(=O)NCc3ccccn3)c(C)o2)cc1` (stereo not drawn), the viability was 92.9%.

For the compound `CCn1c(SCC(=O)Nc2ccc(Cl)cc2)nnc1C1CC1`, the viability was 74.7%. For the compound `CCOC(=O)CN(C(=O)c1ccccc1)c1ccccc1C`, the viability came to 109%. Consider `COC(=O)Cc1cc(=O)[nH]c(Nc2nc3ccccc3o2)n1`, for which the viability is 78.3%.

As for `COc1ccc(C2CC(c3cccc(C)c3)n3ncnc3N2)cc1` (stereo not drawn), the viability came out at 91.4%. On to `CC1CCCCN1CCNC(=O)C1CCN(S(=O)(=O)c2cccc3cccnc23)CC1` (stereo not drawn), for which the viability turned out to be 100%. As for `CCCCSc1nc(CCC)cc(=O)[nH]1`, the viability came out at 88.2%. With `CC1(C)CC(=O)C2=C(C1)NC(=O)CC2c1ccc(N(CCC#N)CCC#N)cc1` (stereo not drawn), the viability was 110%. Consider `Cc1cccc(OCC(=O)N2CCN(C(=O)Cc3ccccc3)CC2)c1`, for which the viability was 97.3%. With `O=C1CC(c2cccnc2)c2cc3c(cc2N1)OCO3` (stereo not drawn), the viability was 104%.

The record behind these values is PubChem BioAssay.
